KDM4E inh: qHTS Assay for Inhibitors of Human Jumonji Domain Containing 2E (JMJD2E); Lysine-specific demethylase 4E (Homo sapiens), B2RXH2; JMJD2E catalytic domain, FDH-coupled NADH fluorescence (FDH is formaldehyde dehydrogenase); Potency, µM (series often up to 57.1 µM), for inactives: at the highest dose activity change, negative = inhibition, hits mostly inhibitors; 230,000 tested, 1.6% active; active means well fitted inhibition curve with a large enough effect, not every such curve was filed as active; inconclusive means small, poorly fitted or top-dose-only effect, or another doubt; inactive means no such curve, though single readings can be large or run the other way;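 further: 0% = wells with enzyme and -100% = buffer wells without enzyme; nearly all actives have a fitted effect of over 50% in size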
Tau ThT inhib: qHTS for Inhibitors of Tau Fibril Formation, Thioflavin T Binding | Microtubule-associated protein tau (Homo sapiens), P10636 | recombinant tau K18 P301L, heparin-induced fibrillization, ThT fluorescence | Potency, µM (titrated, usually from 57.4 µM), inactives show at the highest dose activity, negative = inhibition, actives largely listed as inhibitors | 270,000 tested, 2.1% active | AID 1460, 2008; further: nearly all actives have a fitted effect of over 55% in size
Target sequence (P10636 561-689 P618L limits assumed): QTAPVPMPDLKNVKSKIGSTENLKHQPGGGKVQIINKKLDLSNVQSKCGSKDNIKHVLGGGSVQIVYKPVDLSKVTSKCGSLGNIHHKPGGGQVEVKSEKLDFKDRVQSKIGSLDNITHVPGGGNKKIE
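In this qHTS, human K18 P301L tau is incubated with compound and heparin for 6 hr at 37 C, and Thioflavin T fluorescence then reports fibril load.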
Tau fluor cs: Counterscreen qHTS for Inhibitors of Tau Fibril Formation, Fluorescence Polarization; tau K18 P301L Alexa594 fluorescence, heparin fibrillization; Potency, µM (titrated, usually from 57.7 µM), for the others: at the top dose activity change, negative = decrease; 280,000 tested, 0.93% active; AID 1463, 2008; further: nearly all actives have a fitted effect of over 55% in size
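Human tau K18 P301L (15 uM unlabeled, 0.24 uM Alexa 594-labeled) in 100 mM sodium acetate pH 7 with 20 uM heparin, 6 hr at 37 C. ThT 30 uM added, 1 hr ambient; Alexa 594 FP and total fluorescence read at 555/632 nm.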
RGS12 GoLoco inh: qHTS Assay for Inhibitors of RGS12 GoLoco Motif Activity (Red Fluorophore); Guanine nucleotide-binding protein G(i) subunit alpha-1 (Homo sapiens), P63096; Gai1:RGS12 GoLoco peptide FP, rhodamine, 10 min; Potency, µM (titrated, usually from 61.6 µM), inactives show at the top dose activity, negative = inhibition, actives largely listed as inhibitors; 230,000 tested, 0.44% active; AID 880, 2007; active means well fitted inhibition curve with a large enough effect, not every such curve was filed as active; inactive means no such curve, though single readings can be large or run the other way; further: nearly all actives have a fitted effect of over 30% in size
Target sequence (P63096 whole entry, looked up): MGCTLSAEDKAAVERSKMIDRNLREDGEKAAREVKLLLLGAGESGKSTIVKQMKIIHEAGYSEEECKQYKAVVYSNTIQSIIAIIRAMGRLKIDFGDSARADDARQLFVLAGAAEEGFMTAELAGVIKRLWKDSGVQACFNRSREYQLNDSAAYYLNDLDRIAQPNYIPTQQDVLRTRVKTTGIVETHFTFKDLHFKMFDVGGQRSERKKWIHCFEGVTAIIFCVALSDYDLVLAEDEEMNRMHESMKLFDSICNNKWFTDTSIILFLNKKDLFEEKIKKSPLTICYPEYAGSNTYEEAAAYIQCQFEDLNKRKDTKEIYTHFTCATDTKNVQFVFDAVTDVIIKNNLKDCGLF
Tau fibril FP: qHTS for Inhibitors of Tau Fibril Formation, Fluorescence Polarization; Microtubule-associated protein tau (Homo sapiens), P10636; K18 P301L tau heparin fibrillization, Alexa594 FP, 6 h; Potency, µM (titrated, usually from 57.7 µM), inactives show at the highest dose activity, negative = inhibition, usual class: inhibitors; 280,000 tested, 0.39% active; further: nearly all actives have a fitted effect of over 55% in size
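Steps: dispense K18 P301L tau (15 uM plus 0.24 uM Alexa 594 tracer, final) in pH 7 sodium acetate; add compound; add heparin (20 uM final); incubate 6 hr, 37 C; add ThT (30 uM final); after 1 hr ambient, read FP.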
* hit, by the source's call; [ ] = dose if it differs, or a comment. Sampled rows, rich in hits. Any-hit rate of the full collection: about 3.4%. Unless noted, the call rests on the fitted dose curve; in most records, active means well fitted curve in the direction sought with a large enough effect; inconclusive means small, poorly fitted or top-dose-only effect, or another doubt; inactive means no such curve, though single readings can be large; an effect the other way counts as inactive or inconclusive. Unless noted, on the % scale 0 is the no-effect control and ±100 the full control effect; potency means the concentration at half of the fitted maximal effect.

Cc1ccccc1-c1cc(=O)c2c(O)cccc2o1 was read as KDM4E inh -5%, Tau ThT inhib 10%, Tau fluor cs 6%, RGS12 GoLoco inh -3% and Tau fibril FP -3%.
Screening COc1cccc(NC(=O)CC2Nc3cc(C)c(C)cc3NC2=O)c1 (stereo not drawn) returned Tau ThT inhib inconclusive, Tau fluor cs inconclusive and Tau fibril FP 10%.
For Cc1ccc(S(=O)(=O)Oc2ccc(/C=N/N=C3/NC(=O)C(CC(=O)O)S3)cc2)cc1 (stereo not drawn) the results were KDM4E inh 3%, Tau ThT inhib -15%, Tau fluor cs 1%, RGS12 GoLoco inh 12% and Tau fibril FP 0%.
`Cc1ccc(O)c(NC(=O)c2ccc(Br)c(S(=O)(=O)N3CCCCC3)c2)c1` gave Tau ThT inhib -12%, Tau fluor cs 13µM*[quencher] and Tau fibril FP -3%.
O=C(CSc1nnc(-c2ccc3c(c2)OCO3)o1)Oc1ccccc1 was read as Tau ThT inhib 7%, Tau fluor cs -7% and Tau fibril FP -17%.
`S=C(c1ccc(-c2ccc(Br)cc2)o1)N1CCOCC1` gave KDM4E inh 0%, Tau fluor cs -25%, RGS12 GoLoco inh 5% and Tau fibril FP -5%.
For COc1ccc(NC(=O)CSc2nc3c(oc4ccccc43)c(=O)n2-c2ccccc2)cc1OC the results were Tau ThT inhib -2%, Tau fluor cs -30% and Tau fibril FP -6%.
C[N+](C)(C)/N=C\c1ccc(O)c(O)c1 was read as RGS12 GoLoco inh -20%[14.2 µM].
CC1(C)N([O-])c2cc([N+](=O)[O-])ccc2[N+]1=O was read as KDM4E inh -27%, Tau ThT inhib 2µM*, Tau fluor cs inconclusive, RGS12 GoLoco inh -9% and Tau fibril FP 8.9µM*.
For O=[N+]([O-])c1ccc(N/N=C/c2cccc(O)c2O)c(S(=O)(=O)N2CCOCC2)c1 the results were KDM4E inh 14µM*, Tau ThT inhib inconclusive, Tau fluor cs inconclusive, RGS12 GoLoco inh -9% and Tau fibril FP 0%.
For CCCCN1/C(=C/c2ccc3ccccc3[n+]2CC)Sc2ccccc21 the results were KDM4E inh 14µM*, Tau ThT inhib 14µM*, Tau fluor cs -1%, RGS12 GoLoco inh 84% and Tau fibril FP -7%.
`CCNc1ccc(Br)cc(C(=O)/C=C/c2c(Cl)cccc2Cl)c1=O` gave KDM4E inh inconclusive, Tau ThT inhib 13µM*, Tau fluor cs inconclusive, RGS12 GoLoco inh 73% and Tau fibril FP inconclusive.
`Cc1cccc(NC(=O)c2ccc(N3CCOCC3)c([N+](=O)[O-])c2)n1` gave KDM4E inh 4%, Tau ThT inhib inconclusive, Tau fluor cs -4%, RGS12 GoLoco inh 8% and Tau fibril FP -4%.
`CCOc1ccc2c(c1)-c1c(ssc1=S)C(C)(C)N2C(=O)CSC1=NCCS1` gave KDM4E inh 2%, Tau ThT inhib inconclusive, Tau fluor cs inconclusive, RGS12 GoLoco inh 2% and Tau fibril FP 15%.
`CC(=O)c1ccc(NC(=S)NCCc2cccc(Cl)c2)cc1` gave KDM4E inh 3%, Tau ThT inhib 3%, Tau fluor cs inconclusive, RGS12 GoLoco inh 23% and Tau fibril FP 25µM*.
For Fc1ccc(-c2noc3ncnc(N4CCCCC4)c23)cc1 the results were Tau ThT inhib -5%, Tau fluor cs -13% and Tau fibril FP -7%.
Screening Cc1ccccc1Nc1nc(-c2sc(NC(=O)c3ccccc3)nc2C)cs1 returned KDM4E inh inconclusive, Tau ThT inhib inconclusive, Tau fluor cs inconclusive, RGS12 GoLoco inh 19% and Tau fibril FP 4%.
C[C@H]1c2cccc(O)c2C(O)=C2C(=O)[C@]3(O)C(O)=C(C(N)=O)C(=O)[C@@H](N(C)C)[C@@H]3[C@@H](O)[C@@H]21 was read as KDM4E inh 20µM*, Tau ThT inhib -12%, Tau fluor cs -15%, RGS12 GoLoco inh -2% and Tau fibril FP -13%.
For Cc1ccc(Cl)cc1N1CCN(C(=O)c2ccc(C)c(-n3c(C)nc4cccnc43)c2)CC1 the results were Tau ThT inhib -14%, Tau fluor cs -3% and Tau fibril FP -2%.
COc1cc(/C=C/c2nc3cc(Cl)ccc3c(=O)n2-c2ccc(C)cc2C)cc(OC)c1OC was read as Tau ThT inhib -5%, Tau fluor cs 0% and Tau fibril FP 5%.
For COC(=O)N/N=C/c1c[nH]c2ccccc12 the results were KDM4E inh 8%, Tau ThT inhib -4%, Tau fluor cs 1%, RGS12 GoLoco inh 7% and Tau fibril FP 3%.
Screening CCN1/C(=C/c2ccc3ccccc3[n+]2CC)C=Cc2ccccc21 returned KDM4E inh 3%, Tau ThT inhib 3.2µM*, Tau fluor cs 12%, RGS12 GoLoco inh 214% and Tau fibril FP -14%.
COc1ccc(N2C(=O)[C@@H]3[C@H](C2=O)[C@H]2c4ccccc4C=CN2[C@@H]3C(=O)Nc2ccccc2)cc1 was read as KDM4E inh -6%, Tau ThT inhib inconclusive, Tau fluor cs inconclusive, RGS12 GoLoco inh 24% and Tau fibril FP -1%.
Screening CCCN1C(=O)/C(=C2\SC(N3CCCCC3)=NC2=O)c2ccccc21 returned KDM4E inh 2%, Tau ThT inhib 16µM*, Tau fluor cs inconclusive, RGS12 GoLoco inh 5% and Tau fibril FP 3%.
`Cc1ccc(C)c(NC(=O)C(=O)NCCc2csc3nc(-c4ccccc4C)nn23)c1` gave Tau ThT inhib -3%, Tau fluor cs -20% and Tau fibril FP -5%.
For Cc1ccc(/C=N\NC(=O)C2COc3cc4ccccc4cc3O2)o1 (stereo not drawn) the results were KDM4E inh inconclusive, Tau ThT inhib inconclusive, Tau fluor cs -26%, RGS12 GoLoco inh 39% and Tau fibril FP 0%.
For O=C(O)c1ccc(N/N=C/c2ccc(OC(=O)c3cccc(Cl)c3)cc2)cc1 the results were KDM4E inh inconclusive, Tau ThT inhib 13µM*, Tau fluor cs inconclusive, RGS12 GoLoco inh -2% and Tau fibril FP inconclusive.
`CCOc1ccc(C(=O)c2cn(CC(=O)Nc3ccc4c(c3)OCCO4)c3ccc(F)cc3c2=O)cc1` gave Tau ThT inhib 7%, Tau fluor cs -10% and Tau fibril FP -10%.
For O=C(O)C1Nc2c(O)cccc2C2C=CCC12 (stereo not drawn) the results were KDM4E inh 18µM*, Tau ThT inhib 13µM*, Tau fluor cs inconclusive, RGS12 GoLoco inh 61% and Tau fibril FP inconclusive.
Screening Cc1ccc(S(=O)(=O)N/N=C/c2ccc(O)c(O)c2)cc1[N+](=O)[O-] returned KDM4E inh 28µM*, Tau ThT inhib inconclusive, Tau fluor cs -25%, RGS12 GoLoco inh -11% and Tau fibril FP -2%.

Screening results: PubChem, National Center for Advancing Translational Sciences (NCATS)
